IL-1B inflam inh: inflammasome signaling inhibition, IL-1 beta readout; AID 743279; activity change, % at 57.5 µM; THP-1 LPS/ATP IL-1B secretion, AlphaLISA, 16 h; active compounds read low; actives 4.7% (n = 360,000); in the data active = activity change below about -50%; inconclusive = mostly about -30% to -49%
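Secreted IL-1B measured by AlphaLISA bead assay after 16 h compound exposure of THP-1 cells; compounds (final up to 57.5 uM) added 1 h before LPS (250 ng/mL) and ATP (1.25 mM) stimulation; lower signal means less secretion.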
Gal4-VP16 FLuc: Gal4-VP16 reporter inhibition counter-screen; Drosophila S2 Gal4-VP16 UAS-luciferase, luminescence, 20 h; Potency, µM (top dose mostly 53.6 µM), for inactives: at the top dose activity, negative = inhibition, usual class: inhibitors; actives 3.5% (n = 310,000); AID 2546;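 note: Gal4-VP16 expression switched on by copper sulfate through the metallothionein promoter; potency is the fitted concentration of half-maximal effect; nearly all actives have a fitted effect of over 50% in size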
TDP1 cell noCPT: qHTS for Inhibitors of human tyrosyl-DNA phosphodiesterase 1 (TDP1): qHTS in cells in absence of CPT; DT40 Tdp1-/- hTDP1 cells, no CPT, ATP luminescence, 48 h; Potency, µM (top dose mostly 46.2 µM), without a hit: top-dose activity change, negative = growth inhibition, most hits filed as inhibitors; actives 15% (n = 420,000); note: potency is the fitted concentration of half-maximal effect; nearly all actives have a fitted effect of over 55% in size
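A cellular qHTS used chicken DT40 cells lacking endogenous Tdp1 but carrying stably transfected human TDP1. Compounds were applied without camptothecin, and cell growth kinetics were judged by ATP-dependent luminescence after ≥48 hr.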
TDP1 cell CPT: growth inhibition of DT40 Tdp1-/-;hTDP1 cells with camptothecin (screen for TDP1 inhibitors); chicken DT40 Tdp1-/-;hTDP1 cells + 20 nM CPT, ATP luminescence, 48 h; actives 12% (n = 420,000); Potency, µM (series often up to 46.2 µM), for inactives: at the highest dose activity change, negative = growth inhibition, hits mostly inhibitors; note: potency is the fitted concentration of half-maximal effect; nearly all actives have a fitted effect of over 55% in size
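Chicken DT40 Tdp1-/- cells complemented with human TDP1, 400 cells/well, exposed to compounds plus 20 nM camptothecin for at least 48 h at 37 C; viability read as ATP content by CellTiter-Glo luminescence.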
RORg inh: inhibitors of mouse ROR gamma transcriptional activity. Drosophila S2 Gal4-RORgamma UAS-luciferase reporter, 20 h. actives 5.4% (n = 310,000). Potency, µM (highest dose often 53.6 µM), without a hit: top-dose activity change, negative = inhibition, most hits filed as inhibitors; note: potency is the fitted concentration of half-maximal effect; nearly all actives have a fitted effect of over 60% in size
Target sequence (P51450 whole entry, looked up, the tested form may be a part): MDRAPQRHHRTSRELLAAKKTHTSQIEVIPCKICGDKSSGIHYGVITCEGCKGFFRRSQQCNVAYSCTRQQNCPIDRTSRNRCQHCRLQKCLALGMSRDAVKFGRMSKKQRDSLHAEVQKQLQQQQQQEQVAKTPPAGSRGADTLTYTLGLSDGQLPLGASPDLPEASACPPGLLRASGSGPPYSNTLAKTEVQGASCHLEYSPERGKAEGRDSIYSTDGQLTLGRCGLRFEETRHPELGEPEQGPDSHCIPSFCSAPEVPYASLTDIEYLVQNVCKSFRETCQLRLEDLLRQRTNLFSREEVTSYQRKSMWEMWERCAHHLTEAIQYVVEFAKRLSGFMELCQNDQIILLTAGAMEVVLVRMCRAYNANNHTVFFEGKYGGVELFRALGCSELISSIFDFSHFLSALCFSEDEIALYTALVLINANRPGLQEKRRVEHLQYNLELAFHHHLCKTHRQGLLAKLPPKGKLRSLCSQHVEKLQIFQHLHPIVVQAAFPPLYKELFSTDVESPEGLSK
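Luminescence from a UAS-regulated Photinus luciferase reporter in stably transfected Drosophila Schneider cells is measured; decreased signal marks ROR gamma inhibition. Fusion expression is induced by 700 uM copper sulfate for 20 hr.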
ELG1 repair inh: inhibitors of ELG1-dependent DNA repair in HEK293T cells; HEK293T ELG1-luciferase reporter, luminescence, 16 h; DNA damage induced by 5-fluorouridine; Potency, µM (highest dose often 46.1 µM), for the others: top-dose activity change, negative = inhibition, most hits filed as inhibitors; actives 2.3% (n = 330,000); AID 504467; note: potency is the fitted concentration of half-maximal effect; nearly all actives have a fitted effect of over 55% in size
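DMSO vehicle served as the neutral condition. Each well held 2,000 cells given 5-fluorouridine plus compound; after 16 hr at 37 °C/5% CO2, ONE-Glo was added and luciferase measured 30 min later.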
* = called active by the depositor; [ ] = dose if it differs, or a comment. Shown are actives, neighbours in structure and some others; about 21% of the full set was active somewhere. Unless noted, calls come from the whole dose curve; as a rule, active = well fitted curve in the direction sought with a large enough effect; inconclusive = small, poorly fitted or top-dose-only effect, or another doubt; inactive = no such curve, though single readings can be large; an effect the other way counts as inactive or inconclusive. % is set by controls: 0 for no effect and ±100 for the full control effect.

For O=S(=O)(NCCN1CCOCC1)c1ccc(F)c(Cl)c1 the results were IL-1B inflam inh -1, Gal4-VP16 FLuc -4%, TDP1 cell noCPT 16µM*, TDP1 cell CPT 18µM*, RORg inh -2% and ELG1 repair inh 3%.
COC(=O)c1sc2nc(CSc3nc4ccc(C)cc4[nH]3)[nH]c(=O)c2c1C was read as IL-1B inflam inh 27, Gal4-VP16 FLuc -3%, TDP1 cell noCPT -24%, TDP1 cell CPT inconclusive, RORg inh 4% and ELG1 repair inh 0%.
`Cc1ccnc(NC(=O)/C=C/c2cccs2)c1` gave IL-1B inflam inh -98*, Gal4-VP16 FLuc 13µM*, TDP1 cell noCPT 12µM*, TDP1 cell CPT inconclusive, RORg inh 8.9µM* and ELG1 repair inh inconclusive.
Screening CC(C)Oc1ccc(CNC(=O)c2cccc(NC(=O)N3CCSc4ncccc43)c2)cc1 returned TDP1 cell noCPT 21µM* and TDP1 cell CPT inconclusive.
`C(=N\Nc1nc2ccccc2[nH]1)/c1ccccn1` gave IL-1B inflam inh 110, Gal4-VP16 FLuc 1.1µM*, TDP1 cell noCPT 21µM*, TDP1 cell CPT inconclusive, RORg inh 0.56µM* and ELG1 repair inh inconclusive.
Screening CC1=C(C)C[C@@]23CCCN2C(=O)CCC[C@H]3C1 returned Gal4-VP16 FLuc -5%[96.6 µM] and RORg inh -24%[96.6 µM].
CCN(CCNC(=O)C1CCN(S(=O)(=O)c2c(C)noc2C)CC1)c1ccccc1 was read as IL-1B inflam inh 5, Gal4-VP16 FLuc -1%, TDP1 cell noCPT 23µM*, TDP1 cell CPT inconclusive, RORg inh 0% and ELG1 repair inh -18%.
CC(Sc1nc2ncc(Cl)cc2[nH]1)C(=O)Nc1ccccc1[N+](=O)[O-] (stereo unspecified) was read as IL-1B inflam inh 6, TDP1 cell noCPT inconclusive and TDP1 cell CPT inconclusive.
For COc1cc2cc[n+]3cc4c(OC)c(OC)ccc4cc3c2cc1OC the results were Gal4-VP16 FLuc -3%, TDP1 cell noCPT 2.9µM*, TDP1 cell CPT 2.3µM* and RORg inh 10%.
Screening CCC(CC)C(=O)N(C)c1c(C)nc2c(OCc3ccccc3C(=O)OC)cccn12 returned IL-1B inflam inh 21, TDP1 cell noCPT 16µM* and TDP1 cell CPT inconclusive.
Screening CN(C)CCN(Cc1ccccc1)C(=O)C1CCN(c2ncnc3c2nc2n3CCCCC2)CC1 returned IL-1B inflam inh inconclusive, Gal4-VP16 FLuc 4%, TDP1 cell noCPT 0%, TDP1 cell CPT -27%, RORg inh -8% and ELG1 repair inh 6%.
CC(=O)Nc1ccc(NC(=O)CC2Nc3cccc4cccc(c34)NC2=O)cc1 (stereo unspecified) was read as IL-1B inflam inh 0, Gal4-VP16 FLuc -3%, TDP1 cell noCPT inconclusive, TDP1 cell CPT -15%, RORg inh 36% and ELG1 repair inh -27%.
`Cc1cc2cc(CCNC(=O)C(=O)c3c[nH]c4ccccc34)c(=O)[nH]c2cc1C` gave IL-1B inflam inh -56*, Gal4-VP16 FLuc 0%, TDP1 cell noCPT 18µM*, TDP1 cell CPT 15µM*, RORg inh 23% and ELG1 repair inh -19%.
